The text below walks through data of PubChem BioAssay (NCI).

Each structure is given as a SMILES string. Compounds without any hit were thinned out: in the full panel of roughly 83,000, 20% have a hit.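 Method: cells in 96-well plates; compound added at one concentration; 48 h incubation; percent growth measured; values under 10 scored active.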 Values without a mark were called inactive. Calls of active or inactive are those of the source.

This assay deals with KM12 colon. In words: NCI-60 one-dose screen, 48 h (100 = growth as untreated, 0 = no growth, -100 = all killed). Conditions: 10 µM unless noted. Here is the method:
Growth inhibition of the KM12 human tumor cell line is measured as a screen for anti-cancer activity. Cells are grown in 96 well plates and exposed to the test compound for 48 hours. Compounds are tested at a single concentration, which is 10^-5 M for most compounds. The reported endpoint is percent growth (GI% or GIPRCNT), where numbers from 0 - 100% represent growth inhibition, and numbers from -100% - 0 represent cell death. For example, a value of 40 represents 60% growth inhibition. A value of 0 means no net growth occurred over the course of the experiment. A value of -40 indicates 40% of cells at the beginning of the experiment died by the end of the experiment. A value of -100 means all cells are dead at the end of the experiment.
NCI-60 Human Tumor Cell Lines Screen was performed using the standard one-dose NCI protocol, which is described in more detail at https://dtp.cancer.gov/discovery_development/nci-60/default.htm.
Compounds with GIPRCNT values below 10 were considered active. Activity score was based on GIPRCNT using the following formula: […]
Score is 0 for GIPRCNT values of 100 or above, 50 for GIPRCNT values of 0, and 100 for GIPRCNT values of -100.
Take `O=C(CN1CCOCC1)NNc1ncnc2ccccc12`: the growth was 97.1%.

Regarding `N#Cc1c(-c2ccc(Cl)cc2)nc(SCc2ccc([N+](=O)[O-])cc2)nc1N1CCNCC1`, the growth is -47.2% (active).

In the case of `CC1=C(C)C(=O)C(Nc2ccccc2)=C(Cl)C1=O`, the growth is 78.3%.

As for `O=C(N/N=C/c1ccc[nH]1)c1[nH]c2ccc(Br)cc2c1-c1ccccc1`, the growth is 10.4%.

Consider `CCOC(=O)c1c(Nc2ccccc2)nn2c(-c3ccco3)c(C#N)cnc12`, for which the growth is 98.6%.

Consider `NS(=O)(=O)c1ccc(Nc2nc(SCC(=O)c3ccc(Cl)cc3)nc3ccccc23)cc1`, for which the growth is 87%.

For `CCCC(=O)NC(c1ccc2c(c1)OC(F)(F)O2)c1cc(C)c2cccnc2c1O` (stereo not given), the growth is 21.4%.

On to `CN(C)CCCNc1c2ccc(Cl)cc2nc2c1oc1ccccc12`, for which the growth was 1.73% (active).

Turning to `COc1cc(-c2nc3ccc(-c4nnc(SCC(=O)Nc5ccc(C(C)=O)cc5)o4)cc3[nH]2)cc(OC)c1OC`, the growth is 101%.

`N#Cc1nc(-c2ccccc2)oc1S(=O)(=O)N1CCN(CCc2ccccn2)CC1`: the growth is 84.1%.

As for `Cc1sc2c(c1C)c(=O)nc1c(-c3nc(-c4ccc(F)cc4)no3)n[nH]n12`, the growth was 106%.

On to `N/C(=N\c1nc2c(Cl)cc(Cl)cc2s1)C(Cl)(Cl)Cl`, for which the growth was 1.36% (active).

As to `COc1cc(/C=C/C(=O)c2ccc(C(F)(F)F)cc2)ccc1Oc1nc(NCCO)nc(N2CCOCC2)n1`, the growth was 62.4%.

Turning to `c1ccc2c(NCCCn3ccnc3)c3oc4ccccc4c3nc2c1`, the growth was 7.47% (active).

Consider `CCC/C=C/C=C/C(=O)N[C@@H](Cc1cc(F)cc(F)c1)C(=O)N[C@@H]1C(=O)N2CCC[C@H]2C(=O)N2CCCC[C@H]2C(=O)N[C@@H](C)C(=O)N2C[C@H](C)C[C@H]2C(=O)O[C@H]1C`, for which the growth was 33.3%.

Take `COC(=O)C1CCCN(S(=O)(=O)/N=C2\NC(=O)NC2=C(Cl)Cl)C1` (stereo not given): the growth was 4.95% (active).

On to `COc1ccc(C(=O)/C=C/c2ccc(OCc3ccc(Cl)cc3)c(OC)c2)cc1OC`, for which the growth is 54.9%.

For `C/C(=C(/c1ccc(Cl)cc1)c1ccc(OCCN)cc1)c1ccc(C)cc1`, the growth was 103%.

On to `COc1ccc(-c2csc(N/N=C/c3c(-c4ccc(S(C)(=O)=O)cc4)nc4ccccn34)n2)cc1`, for which the growth is 103%.

Turning to `Cc1nc(-c2cc3ccccc3oc2=O)ccc1C(=O)/C=C/c1ccccn1`, the growth is 6.06% (active).

Consider `C#C[C@]1(O)CC[C@H]2[C@@H]3CC=C4c5sc(-c6ccc(F)cn6)nc5CC[C@]4(C)[C@H]3CC[C@@]21C`, for which the growth is 13.9%.

Consider `COc1cccc(N2CCN(c3ncnc4c3[nH]c3ccc(F)cc34)C[C@@H]2C)c1`, for which the growth was -71% (active).

In the case of `Nc1cc(-c2c[nH]c3ccc(F)cc23)nc2cc(-c3c[nH]c4ccc(F)cc34)nn12`, the growth was 40.6%.

With `N#Cc1c(-c2ccc(Cl)cc2)nc(SCc2ccc(F)cc2)nc1N1CCNCC1`, the growth is 33.6%.

In the case of `COc1ccc(C(=O)/C=C/c2ccc(OCc3ccc(C)cc3)c(OC)c2)cc1OC`, the growth was 51.5%.

Take `CCCCCCNC(=O)Oc1ccc(/C(=C(/C)c2ccccc2)c2ccc(OCCN3CCCCCC3)cc2)cc1`: the growth is 32.3%.

On to `COc1ccc(NC2=C(Cl)C(=O)C(C)=C(C)C2=O)cc1OC`, for which the growth is 55.2%.

On to `[Cl][Ru].c1ccc(-c2cccc(-c3ccccn3)n2)nc1.c1ccc(-c2ccnc3c2ccc2c(-c4ccccc4)ccnc23)cc1`, for which the growth was 8.28% (active).

As to `NC(=O)c1cc(-c2ccc3ncnc(N4CCc5cc(F)c(Cl)cc54)c3c2)cnc1N`, the growth is 29.9%.

Take `COc1cc(OC)c(C2C(Cl)C(=O)N2Nc2ncnc3ccccc23)cc1OC` (stereo not given): the growth is 101%.

Consider `CCN1C(=S)N(c2ccccc2)C2NC(=O)N(/N=C/C=C/c3ccccc3OC)C21` (stereo not given), for which the growth is 88.3%.

As to `Nc1cc(-c2c[nH]c3ccccc23)nc2cc(-c3c[nH]c4ccccc34)nn12`, the growth was 10.3%.

`CC(=NNc1ncnc2ccccc12)c1ccc(S(C)(=O)=O)cc1`: the growth is 102%.

For `CSc1ccc2c(c1)N(C(=O)/C(C#N)=C/c1c[nH]c3ccccc13)c1ccccc1S2`, the growth was 24.5%.

With `N#Cc1nc(-c2ccccc2)oc1S(=O)(=O)N1CCCCC1`, the growth was 101%.

`CC(C)(C)Nc1nc2c(OCCc3ccccc3)cccn2c1-c1ccc(O)cc1`: the growth is 38.2%.

For the molecule `CCOc1ccc2nc(NC(=O)c3ccc(C(F)(F)F)cc3)sc2c1`, the growth is 103%.

Consider `Clc1ccc(Cc2nnc3sc(-c4cccnc4)nn23)cc1`, for which the growth is 99.7%.

With `C#Cc1nc(C2=C(C)C(OC(=O)CCC(=O)O)CC2)cs1` (stereo not given), the growth is 79.2%.

With `COC(=O)C1CN(S(=O)(=O)/N=C2\NC(=O)NC2=C(Cl)Cl)C1`, the growth is 8.89% (active).
